About 7,900 targets were measured; listed, in parts, are those with a hit and a random draw of the rest. About 0.6% of all pairs of compound and target were hits.
Experiments:
Assay in all cases: log2 fold change, soluble protein after heating vs DMSO (PISA); higher = thermal stabilisation; K562 cells, 10 uM, 30 min; active = over 0.2 and 3.5 SD of the protein, either way, in both replicates (recomputed)
[1] = compound: COC1=CC=C(C=C1)CN2C=CC3=C2C=C(C=C3)C(=O)NO
Procedure, shortened: (§1)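 Thermal stability values are relative to control samples and come from duplicates. They are expressed as log2 fold changes. For measurement, K562 cells (2×10^6 cells/mL) received 10 μM compound for 30 min, and aliquots were heated for 3 min over 48°C-58°C, pooled, and extracted at 4°C in PBS with 0.5% NP-40. Soluble protein, the supernatant after 21,000xg for 90 min, was quantified by TMTpro 16plex LC-MS/MS with equalised channel sums.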

filanesib = compound: CON(C)C(=O)N1N=C(c2cc(F)ccc2F)S[C@@]1(CCCN)c1ccccc1 [filanesib]
Procedure, shortened: as §1

zotarolimus = compound: CO[C@H]1C[C@@H]2CC[C@@H](C)[C@@](O)(O2)C(=O)C(=O)N2CCCC[C@H]2C(=O)O[C@H]([C@H](C)C[C@@H]2CC[C@H](n3cnnn3)[C@H](OC)C2)CC(=O)[C@H](C)/C=C(\C)[C@@H](O)[C@@H](OC)C(=O)[C@H](C)C[C@H](C)/C=C/C=C/C=C/1C [zotarolimus]
Procedure, shortened: as §1

idasanutlin = compound: COc1cc(C(=O)O)ccc1NC(=O)[C@@H]1N[C@@H](CC(C)(C)C)[C@](C#N)(c2ccc(Cl)cc2F)[C@H]1c1cccc(Cl)c1F [idasanutlin]
Procedure, shortened: as §1

alisertib = compound: COc1cc(Nc2ncc3c(n2)-c2ccc(Cl)cc2C(c2c(F)cccc2OC)=NC3)ccc1C(=O)O [alisertib]
Procedure, shortened: as §1

gefitinib = compound: COc1cc2ncnc(Nc3ccc(F)c(Cl)c3)c2cc1OCCCN1CCOCC1 [gefitinib]
Procedure, shortened: as §1

[2] = compound: COc1cccc2cc(-c3nc([C@H]4CC[C@H](C(=O)O)CC4)n4ncnc(N)c34)[nH]c12
Procedure, shortened: as §1

pictilisib = compound: CS(=O)(=O)N1CCN(Cc2cc3nc(-c4cccc5[nH]ncc45)nc(N4CCOCC4)c3s2)CC1 [pictilisib]
Procedure, shortened: as §1

[3] = compound: COc1cc2nc(-c3cc(F)ccc3O)nc(N[C@@H]3CNC[C@H]3C(C)(C)O)c2cc1OC
Procedure, shortened: as §1

lapatinib = compound: CS(=O)(=O)CCNCc1ccc(-c2ccc3ncnc(Nc4ccc(OCc5cccc(F)c5)c(Cl)c4)c3c2)o1 [lapatinib]
Procedure, shortened: as §1

Measured: log2 fold change

ADAMTS5 (UniProt Q9UNA0)
inactive: [1] 0.295 | filanesib -0.051 | zotarolimus -0.063 | idasanutlin -0.06 | alisertib 0.019 | gefitinib 0.012 | [2] 0.092 | pictilisib 0.198

ANK2 (UniProt Q01484)
inactive: [1] -0.054 | filanesib -0.052 | zotarolimus -0.05 | idasanutlin 0.083 | alisertib -0.076 | [3] -0.04 | gefitinib -0.062 | [2] 0.048 | lapatinib -0.013
active: pictilisib 0.532

BAP1 (UniProt Q92560)
inactive: [1] 0.032 | filanesib 0.111 | zotarolimus 0.046 | idasanutlin 0.164 | alisertib -0.112 | [3] -0.006 | gefitinib -0.055 | [2] -0.024 | lapatinib 0.119 | pictilisib 0.062

ARFIP1 isoform 2 (UniProt P53367)
inactive: [1] -0.225 | filanesib -0.082 | alisertib -0.17 | [3] -0.013 | gefitinib -0.067 | [2] -0.068 | lapatinib 0.05 | pictilisib -0.154

ACTBL2 (UniProt Q562R1)
inactive: filanesib 0.171 | idasanutlin 0.533 | alisertib 0.521 | [3] -0.085 | gefitinib 0.348 | [2] -0.105 | lapatinib -0.079 | pictilisib -0.541

ARL4A (UniProt P40617)
inactive: idasanutlin 0.056 | alisertib 0.042 | [2] 0.094

ALDH9A1 (UniProt P49189)
inactive: filanesib -0.149 | zotarolimus -0.164 | idasanutlin -0.073 | alisertib -0.091 | [3] 0.038 | gefitinib 0.039 | [2] 0.081 | lapatinib -0.037 | pictilisib -0.124

ADPRH (UniProt P54922)
inactive: [1] 0.098 | filanesib -0.088 | alisertib -0.099 | [3] 0.135 | gefitinib 0.013 | [2] -0.033 | lapatinib 0.05 | pictilisib -0.107

ACSL6 isoform 1 (UniProt Q9UKU0)
inactive: filanesib -0.054 | alisertib -0.013 | gefitinib 0.103 | [2] 0.123 | pictilisib 0.051

ATXN7L3 isoform 2 (UniProt Q14CW9)
Sequence of UniProt Q14CW9 (Q14CW9 whole entry, looked up): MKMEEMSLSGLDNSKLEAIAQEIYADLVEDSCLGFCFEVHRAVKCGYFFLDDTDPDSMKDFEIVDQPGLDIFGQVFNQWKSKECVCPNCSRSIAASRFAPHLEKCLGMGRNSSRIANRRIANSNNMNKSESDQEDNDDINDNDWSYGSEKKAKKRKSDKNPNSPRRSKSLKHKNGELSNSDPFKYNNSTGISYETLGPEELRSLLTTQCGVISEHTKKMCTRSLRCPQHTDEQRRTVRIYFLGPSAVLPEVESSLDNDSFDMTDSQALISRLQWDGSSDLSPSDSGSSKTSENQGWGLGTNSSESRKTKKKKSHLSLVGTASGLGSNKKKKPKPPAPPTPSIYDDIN
inactive: [1] -0.158 | filanesib -0.02 | idasanutlin 0.193 | alisertib -0.191 | gefitinib 0.052 | [2] 0.035

BRD4 (UniProt O60885)
inactive: filanesib -0.068 | zotarolimus -0.253 | idasanutlin -0.001 | alisertib -0.064 | [3] 0.078 | gefitinib 0.152 | [2] -0.003 | lapatinib -0.039 | pictilisib 0.161

ASB6 (UniProt Q9NWX5)
inactive: [1] 0.298 | filanesib 0.008 | idasanutlin -0.029 | alisertib -0.214 | [3] -0.083 | gefitinib -0.034 | [2] 0 | lapatinib -0.055 | pictilisib 0.157

AKNA (UniProt Q7Z591)
Sequence of UniProt Q7Z591 (Q7Z591 whole entry, looked up): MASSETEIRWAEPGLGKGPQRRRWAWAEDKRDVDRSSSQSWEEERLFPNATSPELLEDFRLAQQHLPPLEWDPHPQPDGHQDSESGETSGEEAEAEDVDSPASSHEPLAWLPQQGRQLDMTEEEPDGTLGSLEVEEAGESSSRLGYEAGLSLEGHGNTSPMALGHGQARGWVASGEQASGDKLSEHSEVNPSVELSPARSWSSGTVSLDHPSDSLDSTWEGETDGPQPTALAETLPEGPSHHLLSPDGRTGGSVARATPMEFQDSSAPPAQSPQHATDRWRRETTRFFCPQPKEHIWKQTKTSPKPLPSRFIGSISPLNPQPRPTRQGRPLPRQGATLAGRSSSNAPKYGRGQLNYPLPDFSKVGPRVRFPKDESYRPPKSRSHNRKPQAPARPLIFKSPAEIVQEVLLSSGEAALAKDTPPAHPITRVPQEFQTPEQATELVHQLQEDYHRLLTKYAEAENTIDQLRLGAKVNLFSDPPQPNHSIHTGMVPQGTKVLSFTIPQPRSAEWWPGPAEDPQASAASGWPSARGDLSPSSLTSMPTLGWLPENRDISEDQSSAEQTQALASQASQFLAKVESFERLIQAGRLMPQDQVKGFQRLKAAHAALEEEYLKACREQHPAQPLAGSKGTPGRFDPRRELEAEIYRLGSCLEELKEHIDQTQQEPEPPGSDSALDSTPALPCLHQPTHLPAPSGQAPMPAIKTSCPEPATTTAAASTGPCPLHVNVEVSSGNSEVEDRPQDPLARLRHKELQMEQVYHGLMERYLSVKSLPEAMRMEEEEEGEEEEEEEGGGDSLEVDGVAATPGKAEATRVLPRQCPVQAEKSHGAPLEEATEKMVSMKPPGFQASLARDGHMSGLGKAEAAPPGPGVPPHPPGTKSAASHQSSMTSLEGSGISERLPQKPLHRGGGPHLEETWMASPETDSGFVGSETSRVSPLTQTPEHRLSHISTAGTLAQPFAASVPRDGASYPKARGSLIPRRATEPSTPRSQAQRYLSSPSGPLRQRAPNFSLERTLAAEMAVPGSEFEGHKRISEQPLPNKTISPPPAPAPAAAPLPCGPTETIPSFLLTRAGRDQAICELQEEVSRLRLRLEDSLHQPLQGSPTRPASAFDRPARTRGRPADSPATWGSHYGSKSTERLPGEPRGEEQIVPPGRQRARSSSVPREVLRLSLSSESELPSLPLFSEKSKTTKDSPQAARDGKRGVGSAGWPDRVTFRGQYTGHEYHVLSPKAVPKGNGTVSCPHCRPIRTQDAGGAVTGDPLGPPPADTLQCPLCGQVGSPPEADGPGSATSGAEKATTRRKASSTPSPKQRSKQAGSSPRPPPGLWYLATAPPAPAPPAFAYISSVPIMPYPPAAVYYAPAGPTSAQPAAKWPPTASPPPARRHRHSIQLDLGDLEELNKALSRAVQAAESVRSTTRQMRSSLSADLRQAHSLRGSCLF
inactive: filanesib 0.04 | zotarolimus 0.01 | [3] 0.205 | lapatinib -0.059

AMD1 (UniProt P17707)
inactive: [1] -0.009 | filanesib -0.128 | idasanutlin -0.193 | alisertib -0.023 | [3] 0.024 | gefitinib 0.041 | [2] 0.058 | lapatinib -0.034 | pictilisib 0.043

BAIAP2 isoform 4 (UniProt Q9UQB8)
inactive: filanesib 0.302 | zotarolimus -0.184

ACTR3B (UniProt Q9P1U1)
active: [1] 0.407
inactive: [3] 0.022 | gefitinib -0.213 | lapatinib -0.056 | pictilisib -0.021

ATF1 (UniProt P18846)
active: zotarolimus -0.51
inactive: filanesib 0.097 | idasanutlin -0.082 | alisertib -0.101 | [3] -0.071 | gefitinib 0.052 | [2] 0.006 | lapatinib -0.011 | pictilisib -0.039

ADD1 isoform 4 (UniProt P35611)
inactive: [1] -0.054 | zotarolimus -0.065 | pictilisib -0.068

BRMS1 (UniProt Q9HCU9)
inactive: idasanutlin 0.066 | alisertib -0.074 | [2] 0.007 | pictilisib 0.042

AIF1 (UniProt P55008)
Sequence of UniProt P55008 (P55008 whole entry, looked up): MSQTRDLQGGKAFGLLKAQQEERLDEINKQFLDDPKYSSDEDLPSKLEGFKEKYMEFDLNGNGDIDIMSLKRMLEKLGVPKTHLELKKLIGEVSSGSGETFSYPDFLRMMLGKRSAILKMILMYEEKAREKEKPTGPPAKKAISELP
inactive: filanesib 0.038 | idasanutlin 0.052 | [3] 0.083 | lapatinib 0.053

AUH (UniProt Q13825)
Sequence of UniProt Q13825 (Q13825 whole entry, looked up): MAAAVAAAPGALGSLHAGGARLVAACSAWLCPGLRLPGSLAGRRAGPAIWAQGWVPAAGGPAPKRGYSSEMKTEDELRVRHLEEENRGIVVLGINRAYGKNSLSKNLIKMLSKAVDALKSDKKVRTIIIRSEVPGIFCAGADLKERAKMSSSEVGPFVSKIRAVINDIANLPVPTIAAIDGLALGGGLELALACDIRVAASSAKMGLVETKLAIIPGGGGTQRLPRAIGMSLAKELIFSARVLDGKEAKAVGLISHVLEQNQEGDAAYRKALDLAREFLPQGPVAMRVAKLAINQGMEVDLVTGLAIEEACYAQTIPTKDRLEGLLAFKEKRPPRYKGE
inactive: [1] -0.107 | zotarolimus 0.009 | idasanutlin -0.074 | alisertib 0.175 | [3] -0.036 | [2] 0.034 | lapatinib 0.056 | pictilisib -0.071

ARHGAP25 isoform 4 (UniProt P42331)
inactive: zotarolimus -0.077 | idasanutlin -0.123 | alisertib -0.068 | gefitinib 0.08 | [2] -0.11 | pictilisib 0.085

BTBD6 (UniProt Q96KE9)
Sequence of UniProt Q96KE9 (Q96KE9 whole entry, looked up): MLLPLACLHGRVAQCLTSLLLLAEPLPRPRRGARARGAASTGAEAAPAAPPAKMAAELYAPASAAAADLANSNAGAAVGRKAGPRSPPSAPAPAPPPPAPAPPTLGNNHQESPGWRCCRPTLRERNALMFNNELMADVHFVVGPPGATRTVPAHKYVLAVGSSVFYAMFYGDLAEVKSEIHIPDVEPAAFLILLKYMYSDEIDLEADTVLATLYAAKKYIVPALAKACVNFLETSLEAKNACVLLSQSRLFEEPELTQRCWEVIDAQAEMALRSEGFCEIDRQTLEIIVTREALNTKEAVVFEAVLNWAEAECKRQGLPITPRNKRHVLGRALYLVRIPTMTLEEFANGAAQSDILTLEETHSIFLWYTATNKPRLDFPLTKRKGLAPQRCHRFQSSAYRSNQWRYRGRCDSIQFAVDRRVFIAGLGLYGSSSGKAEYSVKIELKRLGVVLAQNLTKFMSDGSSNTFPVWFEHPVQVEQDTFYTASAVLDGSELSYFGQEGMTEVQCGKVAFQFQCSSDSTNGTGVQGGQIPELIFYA
inactive: filanesib -0.019 | zotarolimus 0.062 | idasanutlin 0.053 | alisertib -0.058 | [3] 0.194 | gefitinib 0.03 | [2] -0.186 | lapatinib -0.072 | pictilisib 0.143

ACVR1 (UniProt Q04771)
Sequence of UniProt Q04771 (Q04771 whole entry, looked up): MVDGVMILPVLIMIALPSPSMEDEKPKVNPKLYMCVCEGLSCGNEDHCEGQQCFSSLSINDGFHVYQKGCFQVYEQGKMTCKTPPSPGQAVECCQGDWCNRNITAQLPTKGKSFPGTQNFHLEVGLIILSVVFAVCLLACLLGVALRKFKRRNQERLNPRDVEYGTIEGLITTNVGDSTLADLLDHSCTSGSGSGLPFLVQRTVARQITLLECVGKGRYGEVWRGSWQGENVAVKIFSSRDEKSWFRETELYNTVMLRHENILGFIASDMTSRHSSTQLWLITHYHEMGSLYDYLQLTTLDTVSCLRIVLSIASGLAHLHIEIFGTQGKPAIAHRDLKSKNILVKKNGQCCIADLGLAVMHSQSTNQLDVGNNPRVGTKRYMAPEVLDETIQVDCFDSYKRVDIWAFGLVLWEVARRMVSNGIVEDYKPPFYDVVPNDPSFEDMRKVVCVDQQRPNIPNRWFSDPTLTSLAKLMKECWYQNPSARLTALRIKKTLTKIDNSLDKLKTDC
inactive: filanesib -0.022 | zotarolimus -0.371 | idasanutlin -0.156 | alisertib -0.096 | [3] 0.133 | [2] -0.13 | lapatinib -0.004 | pictilisib 0.248

AZI2 (UniProt Q9H6S1)
inactive: filanesib 0.006 | gefitinib 0.227

AARSD1 (UniProt Q9BTE6)
inactive: [1] -0.659 | zotarolimus 0.055 | idasanutlin -0.071 | alisertib 0.08 | [3] 0.036 | gefitinib 0.157 | [2] -0.016 | lapatinib 0.069

BAP18 isoform 3 (UniProt Q8IXM2)
inactive: alisertib -0.033 | [2] 0.12 | pictilisib -0.093

ARRDC1 (UniProt Q8N5I2)
Sequence of UniProt Q8N5I2 (Q8N5I2 whole entry, looked up): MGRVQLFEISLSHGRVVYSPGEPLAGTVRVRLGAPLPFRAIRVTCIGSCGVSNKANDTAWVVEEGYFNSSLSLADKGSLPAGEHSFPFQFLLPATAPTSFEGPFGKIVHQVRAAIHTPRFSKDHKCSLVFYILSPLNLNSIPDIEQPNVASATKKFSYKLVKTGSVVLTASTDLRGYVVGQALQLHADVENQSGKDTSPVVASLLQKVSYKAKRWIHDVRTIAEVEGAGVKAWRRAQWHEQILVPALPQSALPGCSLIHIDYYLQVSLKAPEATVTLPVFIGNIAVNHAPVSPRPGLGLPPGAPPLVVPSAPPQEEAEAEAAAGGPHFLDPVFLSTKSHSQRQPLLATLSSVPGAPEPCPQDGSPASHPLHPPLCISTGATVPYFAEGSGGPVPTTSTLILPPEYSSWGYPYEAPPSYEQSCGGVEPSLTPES
inactive: filanesib 0.013 | zotarolimus 0.182 | alisertib 0.152 | [3] -0.098 | gefitinib -0.009 | [2] 0 | lapatinib 0.01 | pictilisib -0.092

ATXN3 isoform 1 (UniProt P54252)
inactive: [1] 0.023 | zotarolimus -0.051 | idasanutlin -0.114 | alisertib -0.004 | [3] 0.106 | gefitinib -0.192 | [2] 0.297 | lapatinib -0.031 | pictilisib -0.036

ARMC8 isoform 6 (UniProt Q8IUR7)
inactive: idasanutlin 0.072 | gefitinib 0.072

AUNIP isoform 2 (UniProt Q9H7T9)
Sequence of UniProt Q9H7T9 (Q9H7T9 whole entry, looked up): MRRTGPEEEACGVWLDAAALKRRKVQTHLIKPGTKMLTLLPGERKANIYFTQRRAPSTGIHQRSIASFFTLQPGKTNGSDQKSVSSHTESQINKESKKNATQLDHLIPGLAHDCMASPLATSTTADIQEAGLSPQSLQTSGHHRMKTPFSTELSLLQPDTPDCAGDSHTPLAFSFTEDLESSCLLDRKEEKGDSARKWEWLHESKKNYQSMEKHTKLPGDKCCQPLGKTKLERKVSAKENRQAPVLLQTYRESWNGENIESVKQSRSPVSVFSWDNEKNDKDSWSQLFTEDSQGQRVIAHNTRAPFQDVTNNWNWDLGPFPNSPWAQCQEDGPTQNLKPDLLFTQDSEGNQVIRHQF
inactive: filanesib 0.125 | zotarolimus -0.044 | idasanutlin 0.142 | [3] -0.229 | lapatinib 0.099

ALG14 (UniProt Q96F25)
inactive: [1] -0.2 | zotarolimus -0.109 | idasanutlin -0.091 | alisertib 0.112 | [3] -0.19 | gefitinib 0.074 | [2] 0.077 | lapatinib 0.168 | pictilisib -0.467

BSCL2 isoform 4 (UniProt Q96G97)
Sequence of UniProt Q96G97 (Q96G97 whole entry, looked up): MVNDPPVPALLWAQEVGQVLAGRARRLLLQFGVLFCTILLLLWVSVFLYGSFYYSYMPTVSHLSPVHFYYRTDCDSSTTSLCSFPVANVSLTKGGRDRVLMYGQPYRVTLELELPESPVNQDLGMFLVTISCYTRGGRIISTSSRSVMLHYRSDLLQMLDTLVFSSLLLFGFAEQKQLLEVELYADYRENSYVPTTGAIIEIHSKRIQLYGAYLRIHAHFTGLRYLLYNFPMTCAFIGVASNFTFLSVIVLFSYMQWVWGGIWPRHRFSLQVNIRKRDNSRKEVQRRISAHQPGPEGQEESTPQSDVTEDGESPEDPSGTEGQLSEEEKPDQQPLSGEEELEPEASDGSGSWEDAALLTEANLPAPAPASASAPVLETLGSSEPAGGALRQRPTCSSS
inactive: zotarolimus 0.076 | idasanutlin -0.132 | alisertib -0.037 | [3] -0.248 | gefitinib 0.021 | [2] 0.069 | lapatinib 0.048 | pictilisib 0.126

ALDH2 isoform 2 (UniProt P05091)
inactive: filanesib 0.013 | idasanutlin 0 | [3] 0.166 | lapatinib -0.266 | pictilisib -0.035

ASS1 (UniProt P00966)
inactive: filanesib -0.101 | zotarolimus 0.012 | idasanutlin -0.085 | alisertib 0.254 | [3] 0.047 | gefitinib -0.005 | [2] 0.056 | lapatinib -0.012 | pictilisib 0.018

ADD2 isoform 9 (UniProt P35612)
inactive: filanesib 0.043 | alisertib -0.072 | [3] -0.053 | [2] 0.282 | lapatinib 0.04

ABHD11 (UniProt Q8NFV4)
Sequence of UniProt Q8NFV4 (Q8NFV4 whole entry, looked up): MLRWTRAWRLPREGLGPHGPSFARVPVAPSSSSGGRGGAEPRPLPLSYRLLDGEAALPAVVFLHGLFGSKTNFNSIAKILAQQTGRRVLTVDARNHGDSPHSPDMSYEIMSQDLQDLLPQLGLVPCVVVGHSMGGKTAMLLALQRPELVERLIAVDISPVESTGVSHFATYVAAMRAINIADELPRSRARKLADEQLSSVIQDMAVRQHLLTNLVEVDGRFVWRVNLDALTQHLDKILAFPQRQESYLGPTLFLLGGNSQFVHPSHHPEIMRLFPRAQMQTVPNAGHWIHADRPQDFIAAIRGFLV
inactive: [1] -0.076 | zotarolimus 0.049 | idasanutlin -0.058 | alisertib -0.002 | [3] 0.061 | gefitinib -0.013 | [2] 0.076 | lapatinib -0.037 | pictilisib 0.024

ARHGAP4 isoform 2 (UniProt P98171)
inactive: filanesib 0.027 | zotarolimus -0.012 | idasanutlin 0.104 | alisertib 0.166 | [3] 0.067 | gefitinib -0.211 | [2] 0.028 | lapatinib 0.051

BRAF, A0A2R8Y8E0
inactive: [1] -0.008 | idasanutlin 0.221 | alisertib -0.054 | gefitinib -0.027 | [2] -0.326
